How the values were obtained:
[1] = target: T1, Tyrosine-protein kinase receptor TYRO3 (Homo sapiens) (UniProt Q06418); conditions: at 1 µM
T1 sequence (whole entry): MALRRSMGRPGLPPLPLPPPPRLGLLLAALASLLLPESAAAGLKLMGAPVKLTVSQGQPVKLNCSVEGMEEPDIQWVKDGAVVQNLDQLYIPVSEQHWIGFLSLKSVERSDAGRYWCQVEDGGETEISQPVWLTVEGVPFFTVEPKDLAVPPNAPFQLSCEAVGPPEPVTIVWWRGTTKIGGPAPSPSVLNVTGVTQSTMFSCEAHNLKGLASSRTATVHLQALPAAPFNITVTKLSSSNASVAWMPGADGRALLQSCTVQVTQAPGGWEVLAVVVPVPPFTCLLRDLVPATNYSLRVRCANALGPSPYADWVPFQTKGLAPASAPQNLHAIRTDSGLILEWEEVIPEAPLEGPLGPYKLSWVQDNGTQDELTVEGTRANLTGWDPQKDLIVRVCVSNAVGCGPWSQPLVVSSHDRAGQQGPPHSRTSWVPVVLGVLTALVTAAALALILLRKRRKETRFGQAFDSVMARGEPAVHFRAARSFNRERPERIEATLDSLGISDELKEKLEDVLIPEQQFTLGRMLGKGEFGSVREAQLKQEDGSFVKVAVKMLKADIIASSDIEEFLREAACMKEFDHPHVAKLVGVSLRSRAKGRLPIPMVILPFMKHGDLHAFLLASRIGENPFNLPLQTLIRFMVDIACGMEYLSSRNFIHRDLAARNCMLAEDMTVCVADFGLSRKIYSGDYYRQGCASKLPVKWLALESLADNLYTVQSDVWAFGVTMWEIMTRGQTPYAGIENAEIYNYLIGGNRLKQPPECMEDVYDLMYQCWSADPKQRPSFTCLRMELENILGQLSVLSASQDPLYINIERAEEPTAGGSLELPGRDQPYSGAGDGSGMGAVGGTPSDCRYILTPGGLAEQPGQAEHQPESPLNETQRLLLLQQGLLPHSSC

[2] = target: Tyrosine-protein kinase Yes (Homo sapiens) (UniProt P07947); conditions: at 0.1 µM
[3] = target: Tyrosine-protein kinase Yes (Homo sapiens) (UniProt P07947); conditions: at 1 µM
[4] = target: T2, Tyrosine-protein kinase ZAP-70 (Homo sapiens) (UniProt P43403); conditions: at 0.1 µM
T2 sequence (whole entry): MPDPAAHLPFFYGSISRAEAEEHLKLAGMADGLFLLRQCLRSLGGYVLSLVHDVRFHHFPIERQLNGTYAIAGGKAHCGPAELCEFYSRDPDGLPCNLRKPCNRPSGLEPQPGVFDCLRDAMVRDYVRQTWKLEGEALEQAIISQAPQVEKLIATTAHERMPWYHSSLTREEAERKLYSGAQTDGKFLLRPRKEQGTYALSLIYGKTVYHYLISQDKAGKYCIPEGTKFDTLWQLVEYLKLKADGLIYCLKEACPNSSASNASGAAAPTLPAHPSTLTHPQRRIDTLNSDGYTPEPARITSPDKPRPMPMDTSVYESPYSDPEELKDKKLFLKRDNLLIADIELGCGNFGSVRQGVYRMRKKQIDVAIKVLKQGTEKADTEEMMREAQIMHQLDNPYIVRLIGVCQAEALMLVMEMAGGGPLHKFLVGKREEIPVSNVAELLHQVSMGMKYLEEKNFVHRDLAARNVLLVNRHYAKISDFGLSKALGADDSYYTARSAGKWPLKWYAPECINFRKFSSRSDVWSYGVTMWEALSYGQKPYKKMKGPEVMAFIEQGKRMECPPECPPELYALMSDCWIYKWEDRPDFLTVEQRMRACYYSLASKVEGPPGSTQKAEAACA

[5] = target: T2, Tyrosine-protein kinase ZAP-70 (Homo sapiens); conditions: at 1 µM
[6] = target: Serine/threonine-protein kinase B-raf (Homo sapiens) (UniProt P15056); conditions: at 0.1 µM
[7] = target: Serine/threonine-protein kinase B-raf (Homo sapiens) (UniProt P15056); conditions: at 1 µM
[8] = test system: Serine/threonine-protein kinase B-raf (Homo sapiens), P15056 [V600E]; conditions: at 0.1 µM
[9] = test system: Serine/threonine-protein kinase B-raf (Homo sapiens), P15056 [V600E]; conditions: at 1 µM
[10] = target: RAF proto-oncogene serine/threonine-protein kinase (Homo sapiens) (UniProt P04049); conditions: at 0.1 µM
[11] = target: T3, Interleukin-1 receptor-associated kinase 4 (Homo sapiens) (UniProt Q9NWZ3); conditions: at 0.1 µM
T3 sequence (whole entry): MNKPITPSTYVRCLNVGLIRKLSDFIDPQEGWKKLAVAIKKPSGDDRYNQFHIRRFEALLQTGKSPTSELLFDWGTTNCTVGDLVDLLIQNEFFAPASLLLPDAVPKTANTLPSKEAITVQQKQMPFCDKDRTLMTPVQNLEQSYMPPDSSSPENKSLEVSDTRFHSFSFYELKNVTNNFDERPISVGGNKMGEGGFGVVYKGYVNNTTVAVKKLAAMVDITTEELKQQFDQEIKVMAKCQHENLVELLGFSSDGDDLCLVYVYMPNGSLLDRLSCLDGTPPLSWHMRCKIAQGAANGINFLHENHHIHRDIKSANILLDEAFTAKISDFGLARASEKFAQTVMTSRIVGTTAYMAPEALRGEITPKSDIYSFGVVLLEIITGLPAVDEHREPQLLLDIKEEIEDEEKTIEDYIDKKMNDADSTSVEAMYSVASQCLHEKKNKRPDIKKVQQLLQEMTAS

[12] = target: T3, Interleukin-1 receptor-associated kinase 4 (Homo sapiens); conditions: at 1 µM
[13] = target: Leucine-rich repeat serine/threonine-protein kinase 2 (Homo sapiens) (UniProt Q5S007); conditions: at 0.1 µM
[14] = target: Leucine-rich repeat serine/threonine-protein kinase 2 (Homo sapiens) (UniProt Q5S007); conditions: at 1 µM
[15] = test system: Leucine-rich repeat serine/threonine-protein kinase 2 (Homo sapiens), Q5S007 [G2019S]; conditions: at 0.1 µM
[16] = test system: Leucine-rich repeat serine/threonine-protein kinase 2 (Homo sapiens), Q5S007 [G2019S]; conditions: at 1 µM
[17] = target: RAF proto-oncogene serine/threonine-protein kinase (Homo sapiens) (UniProt P04049); conditions: at 1 µM

Chain of Leucine-rich repeat serine/threonine-protein kinase 2 (Homo sapiens) (Q5S007 whole entry): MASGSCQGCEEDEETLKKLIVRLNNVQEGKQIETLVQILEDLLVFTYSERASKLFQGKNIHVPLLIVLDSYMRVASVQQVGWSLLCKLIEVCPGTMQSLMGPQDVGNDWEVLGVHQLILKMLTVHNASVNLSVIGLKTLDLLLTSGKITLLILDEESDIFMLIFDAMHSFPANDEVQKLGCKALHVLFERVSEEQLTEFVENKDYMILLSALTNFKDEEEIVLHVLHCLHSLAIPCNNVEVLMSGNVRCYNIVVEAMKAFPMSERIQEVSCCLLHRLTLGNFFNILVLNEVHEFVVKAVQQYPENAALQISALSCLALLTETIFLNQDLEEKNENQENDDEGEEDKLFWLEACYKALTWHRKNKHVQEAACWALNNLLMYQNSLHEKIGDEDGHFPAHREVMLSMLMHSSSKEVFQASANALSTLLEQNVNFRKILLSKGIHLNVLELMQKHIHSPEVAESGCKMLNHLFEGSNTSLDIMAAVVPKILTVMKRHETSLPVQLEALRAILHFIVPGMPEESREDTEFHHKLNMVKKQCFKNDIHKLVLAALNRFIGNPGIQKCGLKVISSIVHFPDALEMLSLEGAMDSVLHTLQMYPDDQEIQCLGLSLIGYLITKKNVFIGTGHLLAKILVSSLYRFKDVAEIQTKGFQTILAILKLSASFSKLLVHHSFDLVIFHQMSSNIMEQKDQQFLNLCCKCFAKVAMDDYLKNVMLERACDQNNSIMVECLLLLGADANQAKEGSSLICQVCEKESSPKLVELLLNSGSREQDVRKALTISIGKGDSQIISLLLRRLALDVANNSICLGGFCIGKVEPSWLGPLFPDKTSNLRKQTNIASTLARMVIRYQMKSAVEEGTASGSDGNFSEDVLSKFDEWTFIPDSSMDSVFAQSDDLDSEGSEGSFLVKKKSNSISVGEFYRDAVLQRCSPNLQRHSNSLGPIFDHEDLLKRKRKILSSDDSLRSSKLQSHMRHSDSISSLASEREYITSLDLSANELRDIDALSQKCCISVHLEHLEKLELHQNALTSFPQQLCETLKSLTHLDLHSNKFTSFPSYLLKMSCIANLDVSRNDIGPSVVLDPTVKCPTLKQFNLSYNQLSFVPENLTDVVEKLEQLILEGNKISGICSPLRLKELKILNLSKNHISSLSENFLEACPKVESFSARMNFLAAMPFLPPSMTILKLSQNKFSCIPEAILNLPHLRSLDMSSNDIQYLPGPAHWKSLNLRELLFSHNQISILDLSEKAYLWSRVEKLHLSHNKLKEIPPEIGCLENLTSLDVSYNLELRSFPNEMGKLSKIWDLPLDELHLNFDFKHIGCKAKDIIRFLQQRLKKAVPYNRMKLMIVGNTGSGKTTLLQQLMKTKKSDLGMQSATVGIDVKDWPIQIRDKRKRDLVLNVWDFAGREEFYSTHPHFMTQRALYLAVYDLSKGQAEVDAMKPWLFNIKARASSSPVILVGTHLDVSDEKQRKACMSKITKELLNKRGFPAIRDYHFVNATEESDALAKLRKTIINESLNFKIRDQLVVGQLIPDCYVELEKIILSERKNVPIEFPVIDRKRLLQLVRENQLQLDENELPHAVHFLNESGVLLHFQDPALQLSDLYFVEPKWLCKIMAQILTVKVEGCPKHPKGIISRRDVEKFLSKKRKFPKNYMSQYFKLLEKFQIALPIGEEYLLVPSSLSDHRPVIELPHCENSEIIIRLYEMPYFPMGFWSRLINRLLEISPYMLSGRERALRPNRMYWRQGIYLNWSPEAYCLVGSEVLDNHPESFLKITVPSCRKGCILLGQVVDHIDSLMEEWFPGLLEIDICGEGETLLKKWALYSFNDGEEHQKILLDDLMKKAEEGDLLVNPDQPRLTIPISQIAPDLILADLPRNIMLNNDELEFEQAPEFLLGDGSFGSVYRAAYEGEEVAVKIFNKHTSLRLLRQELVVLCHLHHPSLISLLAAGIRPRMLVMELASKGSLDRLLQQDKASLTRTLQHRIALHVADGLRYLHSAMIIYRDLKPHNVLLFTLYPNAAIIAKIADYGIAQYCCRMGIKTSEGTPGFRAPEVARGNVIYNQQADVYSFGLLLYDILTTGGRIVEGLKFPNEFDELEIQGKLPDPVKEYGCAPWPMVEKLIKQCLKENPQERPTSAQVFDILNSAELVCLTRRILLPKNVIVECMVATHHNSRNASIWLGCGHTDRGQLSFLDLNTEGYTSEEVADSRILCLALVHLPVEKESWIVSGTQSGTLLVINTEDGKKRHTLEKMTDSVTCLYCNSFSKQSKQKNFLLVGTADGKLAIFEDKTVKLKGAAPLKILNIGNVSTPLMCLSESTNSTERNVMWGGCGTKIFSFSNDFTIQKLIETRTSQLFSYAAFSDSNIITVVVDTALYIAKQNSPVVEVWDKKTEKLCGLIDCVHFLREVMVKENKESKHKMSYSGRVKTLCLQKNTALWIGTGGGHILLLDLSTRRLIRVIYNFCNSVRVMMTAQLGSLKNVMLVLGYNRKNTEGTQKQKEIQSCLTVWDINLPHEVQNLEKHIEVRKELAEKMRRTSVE
Chain of Serine/threonine-protein kinase B-raf (Homo sapiens) (P15056 whole entry): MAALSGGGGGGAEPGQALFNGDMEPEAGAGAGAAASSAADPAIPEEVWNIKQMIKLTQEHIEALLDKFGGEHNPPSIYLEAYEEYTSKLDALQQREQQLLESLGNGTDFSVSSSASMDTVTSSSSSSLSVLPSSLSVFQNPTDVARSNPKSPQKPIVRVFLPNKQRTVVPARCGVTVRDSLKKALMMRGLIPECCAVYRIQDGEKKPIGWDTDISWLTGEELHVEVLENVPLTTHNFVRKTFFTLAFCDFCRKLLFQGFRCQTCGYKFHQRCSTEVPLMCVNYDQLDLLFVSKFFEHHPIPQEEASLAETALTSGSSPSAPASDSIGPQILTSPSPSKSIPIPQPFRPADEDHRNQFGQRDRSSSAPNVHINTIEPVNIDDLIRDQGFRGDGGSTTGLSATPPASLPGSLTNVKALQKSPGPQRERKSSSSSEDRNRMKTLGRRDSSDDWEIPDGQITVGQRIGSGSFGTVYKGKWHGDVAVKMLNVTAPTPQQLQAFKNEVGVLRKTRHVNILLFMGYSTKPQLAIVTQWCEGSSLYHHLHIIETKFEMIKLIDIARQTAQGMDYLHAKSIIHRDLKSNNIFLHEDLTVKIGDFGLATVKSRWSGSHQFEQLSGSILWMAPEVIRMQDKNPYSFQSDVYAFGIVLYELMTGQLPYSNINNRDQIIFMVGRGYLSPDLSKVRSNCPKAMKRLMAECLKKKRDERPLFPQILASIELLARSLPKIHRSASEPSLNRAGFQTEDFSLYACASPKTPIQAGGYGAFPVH
Chain of Leucine-rich repeat serine/threonine-protein kinase 2 (Homo sapiens), Q5S007 [G2019S] (Q5S007 whole entry G2019S): as the sequence (Q5S007 whole entry) above, with G2019S counted along it
Chain of Serine/threonine-protein kinase B-raf (Homo sapiens), P15056 [V600E] (P15056 whole entry V600E): as the sequence (P15056 whole entry) above, with V600E counted along it
Chain of Tyrosine-protein kinase Yes (Homo sapiens) (P07947 2-543 limits assumed): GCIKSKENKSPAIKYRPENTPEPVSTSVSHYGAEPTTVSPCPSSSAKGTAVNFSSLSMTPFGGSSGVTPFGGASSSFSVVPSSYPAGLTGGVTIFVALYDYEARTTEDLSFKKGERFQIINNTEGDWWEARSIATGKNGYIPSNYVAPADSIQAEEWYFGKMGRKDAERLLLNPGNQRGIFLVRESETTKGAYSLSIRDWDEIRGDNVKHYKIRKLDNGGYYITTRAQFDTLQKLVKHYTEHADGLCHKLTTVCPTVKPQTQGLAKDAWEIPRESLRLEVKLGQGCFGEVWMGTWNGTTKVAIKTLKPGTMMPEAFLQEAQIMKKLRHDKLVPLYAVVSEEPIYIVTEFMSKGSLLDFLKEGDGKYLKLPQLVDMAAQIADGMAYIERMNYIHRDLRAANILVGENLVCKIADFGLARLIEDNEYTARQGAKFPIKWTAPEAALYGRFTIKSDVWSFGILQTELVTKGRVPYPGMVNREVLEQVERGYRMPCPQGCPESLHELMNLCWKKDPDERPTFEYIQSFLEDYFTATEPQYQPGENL
Chain of RAF proto-oncogene serine/threonine-protein kinase (Homo sapiens) (P04049 whole entry): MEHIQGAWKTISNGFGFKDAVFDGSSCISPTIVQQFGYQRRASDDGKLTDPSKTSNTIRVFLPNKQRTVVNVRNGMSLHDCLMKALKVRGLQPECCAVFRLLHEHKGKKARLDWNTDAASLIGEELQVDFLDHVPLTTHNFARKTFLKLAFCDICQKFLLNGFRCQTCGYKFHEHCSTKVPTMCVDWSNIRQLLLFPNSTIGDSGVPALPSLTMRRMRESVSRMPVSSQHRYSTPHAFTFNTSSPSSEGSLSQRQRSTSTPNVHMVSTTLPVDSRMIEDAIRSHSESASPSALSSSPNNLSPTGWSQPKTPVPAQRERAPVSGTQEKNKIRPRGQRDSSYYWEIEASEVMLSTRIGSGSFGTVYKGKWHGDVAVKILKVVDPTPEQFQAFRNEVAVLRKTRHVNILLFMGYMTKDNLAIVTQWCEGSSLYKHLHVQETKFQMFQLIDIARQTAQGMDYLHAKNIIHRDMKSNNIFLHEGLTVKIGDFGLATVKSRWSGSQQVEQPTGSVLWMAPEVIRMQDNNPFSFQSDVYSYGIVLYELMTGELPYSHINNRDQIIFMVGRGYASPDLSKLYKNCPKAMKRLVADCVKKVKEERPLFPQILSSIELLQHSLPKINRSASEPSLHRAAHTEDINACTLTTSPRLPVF

## COc1ccc(-c2ccc3c(NC(=O)C4CC4)n[nH]c3n2)cc1
[1]
  inhibition: 21.7%
[2]
  inhibition: 2.13%
[3]
  inhibition: 8.75%
[4]
  inhibition: 0.8%
[5]
  inhibition: -3.24%
[6]
  inhibition: 3.14%
[7]
  inhibition: 2%
[8]
  inhibition: 3.73%
[9]
  inhibition: 1.97%
[10]
  inhibition: -1.88%
[11]
  inhibition: 2.75%
[12]
  inhibition: 0.45%
[13]
  inhibition: 1.6%
[14]
  inhibition: 5.11%
[15]
  inhibition: 2.17%
[16]
  inhibition: 3.39%

## NS(=O)(=O)c1ccc(N/N=C2\C(=O)Nc3ccc(C(=O)NCCCn4ccnc4)cc32)cc1
[1]
  inhibition: 9.93%
[2]
  inhibition: 5.35%
[3]
  inhibition: 24.1%
[4]
  inhibition: 0.31%
[5]
  inhibition: 8.11%
[6]
  inhibition: 10.7%
[7]
  inhibition: 38.4%
[8]
  inhibition: 11.3%
[9]
  inhibition: 38.9%
[10]
  inhibition: 5.92%
[17]
  inhibition: 17.5%
[11]
  inhibition: 3.89%
[12]
  inhibition: 1.67%
[13]
  inhibition: 7.05%
[14]
  inhibition: 18.7%
[15]
  inhibition: 11.1%
[16]
  inhibition: 38.8%

## COc1cccc(-n2cnc3c(N/N=C/c4ccncc4)ncnc32)c1
[1]
  inhibition: 4.59%
[2]
  inhibition: 7.55%
[3]
  inhibition: 36.4%
[4]
  inhibition: -2.42%
[5]
  inhibition: -3.33%
[6]
  inhibition: -0.31%
[7]
  inhibition: -1.09%
[8]
  inhibition: -0.89%
[9]
  inhibition: -0.68%
[10]
  inhibition: -3.41%
[17]
  inhibition: -4.3%
[11]
  inhibition: -2.35%
[12]
  inhibition: 0.01%
[13]
  inhibition: -1.76%
[14]
  inhibition: 7.17%
[15]
  inhibition: 0.11%
[16]
  inhibition: 18.1%

## O=C1NC(=O)C(c2cccc(Cl)c2)=C1Nc1ccc(Cl)c(C(=O)O)c1
[1]
  inhibition: 2.5%
[2]
  inhibition: 4.03%
[3]
  inhibition: 6%
[4]
  inhibition: 4.89%
[5]
  inhibition: 2.76%
[6]
  inhibition: 5.48%
[7]
  inhibition: 2.76%
[8]
  inhibition: 6.61%
[9]
  inhibition: 4.77%
[10]
  inhibition: 2.73%
[17]
  inhibition: 17.7%
[11]
  inhibition: 3.69%
[12]
  inhibition: 1.5%
[13]
  inhibition: 2.15%
[14]
  inhibition: 4.76%
[15]
  inhibition: 3.36%
[16]
  inhibition: 7.81%

## O=C(Nc1ccc(Oc2ccc3[nH]c(NC(=O)c4ccccc4)nc3c2)cc1)Nc1cc(C(F)(F)F)ccc1F
[1]
  inhibition: 16.8%
[2]
  inhibition: 1.01%
[3]
  inhibition: 7.23%
[4]
  inhibition: -1.74%
[5]
  inhibition: 1.65%
[6]
  inhibition: 4.48%
[7]
  inhibition: 33.4%
[8]
  inhibition: 5.24%
[9]
  inhibition: 42.7%
[10]
  inhibition: -3.16%
[17]
  inhibition: 17.9%
[11]
  inhibition: -1.64%
[12]
  inhibition: 2.09%
[13]
  inhibition: 13%
[14]
  inhibition: 18.4%
[15]
  inhibition: 6.22%
[16]
  inhibition: 36.1%

## O=C(Nc1n[nH]c2nc(-c3ccco3)ccc12)C1CC1
[1]
  inhibition: 8.73%
[2]
  inhibition: 0.35%
[3]
  inhibition: 0.02%
[4]
  inhibition: 0.28%
[5]
  inhibition: 0.47%
[6]
  inhibition: 1.98%
[7]
  inhibition: 3.43%
[8]
  inhibition: 1.17%
[9]
  inhibition: 4.38%
[10]
  inhibition: 4.75%
[17]
  inhibition: 0.48%
[11]
  inhibition: -2.9%
[12]
  inhibition: 0.56%
[13]
  inhibition: 3.59%
[14]
  inhibition: 7.47%
[15]
  inhibition: 2.37%
[16]
  inhibition: 8.01%

## NS(=O)(=O)c1ccc(N/N=C2\C(=O)Nc3ccc(-c4cnco4)cc32)cc1
[1]
  inhibition: 12.4%
[2]
  inhibition: 2.12%
[3]
  inhibition: 12.1%
[5]
  inhibition: 2.47%
[6]
  inhibition: 3.07%
[7]
  inhibition: 5.71%
[8]
  inhibition: 1.57%
[9]
  inhibition: 4.4%
[10]
  inhibition: 0.67%
[17]
  inhibition: -0.01%
[11]
  inhibition: 0.31%
[12]
  inhibition: 1.08%
[13]
  inhibition: 9.37%
[14]
  inhibition: 52.5%
[15]
  inhibition: 32.2%
[16]
  inhibition: 55.8%

## Fc1ccc(-c2ncn(C3CCNCC3)c2-c2ccnc(Oc3ccc(F)c(F)c3)n2)cc1
[1]
  inhibition: 1.35%
[2]
  inhibition: 2.3%
[3]
  inhibition: 0.42%
[4]
  inhibition: -5.04%
[5]
  inhibition: -3.78%
[6]
  inhibition: 6.07%
[7]
  inhibition: 6.2%
[8]
  inhibition: 4.48%
[9]
  inhibition: 4.06%
[10]
  inhibition: -1.78%
[17]
  inhibition: -0.68%
[11]
  inhibition: 1.33%
[12]
  inhibition: 1.17%
[13]
  inhibition: -3.16%
[14]
  inhibition: -4.05%
[15]
  inhibition: 0.63%
[16]
  inhibition: 2.39%

— ChEMBL document CHEMBL1961873, “Compounds: GSK PKIS; Assays: Nanosyn kinase panel” (2012)
